# Results reported in the supplement of paper PMC11732987, “Enantioselective OTUD7B fragment discovery through chemoproteomics screening and high-throughput optimisation” (Communications Chemistry, 2025).
# A number with no mark means an inactive call.
# Experiments:
# Test in all cases: log2 ratio of Biotin-Ahx-Ub-VS probe labelling (fragment/DMSO); higher = less target engagement (more negative = stronger competition), active = hit call of the paper (q ≤ 0.05, log2 ratio ≤ -1)
# Details in all cases: compound concentration: 200 uM; treatment time: 3 h
# OTUD6B = molecular target: T1, OTUD6B (UniProt Q8N6M0)
# T1 sequence (whole entry): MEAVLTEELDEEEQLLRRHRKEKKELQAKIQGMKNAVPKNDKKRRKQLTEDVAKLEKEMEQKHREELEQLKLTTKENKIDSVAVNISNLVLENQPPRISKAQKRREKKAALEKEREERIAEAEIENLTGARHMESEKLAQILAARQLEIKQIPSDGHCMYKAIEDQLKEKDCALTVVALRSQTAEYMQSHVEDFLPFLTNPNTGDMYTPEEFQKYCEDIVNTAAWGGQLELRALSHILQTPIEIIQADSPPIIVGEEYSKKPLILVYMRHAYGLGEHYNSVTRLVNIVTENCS
# How it was run: (§1)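 Labelled DUBs from HEK293T lysate were NeutrAvidin-enriched, digested with LysC and trypsin, and run by diaPASEF LC-MS/MS. Before that, each 495 µg sample in Tris/CHAPS/IGEPAL buffer with protease inhibitors was treated in triplicate with fragment at 200 µM or vehicle for 3 h, then with Biotin-Ahx-Ub-VS at 0.5 µM final for 1 h. Values are average log2 ratios of fragment over vehicle by unpaired t-test, based on global-median-normalised Spectronaut label-free quantities from proteins with ≥2 unique peptides.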
# OTUD7B = molecular target: T2, OTUD7B (UniProt Q6GQQ9)
# T2 sequence (whole entry): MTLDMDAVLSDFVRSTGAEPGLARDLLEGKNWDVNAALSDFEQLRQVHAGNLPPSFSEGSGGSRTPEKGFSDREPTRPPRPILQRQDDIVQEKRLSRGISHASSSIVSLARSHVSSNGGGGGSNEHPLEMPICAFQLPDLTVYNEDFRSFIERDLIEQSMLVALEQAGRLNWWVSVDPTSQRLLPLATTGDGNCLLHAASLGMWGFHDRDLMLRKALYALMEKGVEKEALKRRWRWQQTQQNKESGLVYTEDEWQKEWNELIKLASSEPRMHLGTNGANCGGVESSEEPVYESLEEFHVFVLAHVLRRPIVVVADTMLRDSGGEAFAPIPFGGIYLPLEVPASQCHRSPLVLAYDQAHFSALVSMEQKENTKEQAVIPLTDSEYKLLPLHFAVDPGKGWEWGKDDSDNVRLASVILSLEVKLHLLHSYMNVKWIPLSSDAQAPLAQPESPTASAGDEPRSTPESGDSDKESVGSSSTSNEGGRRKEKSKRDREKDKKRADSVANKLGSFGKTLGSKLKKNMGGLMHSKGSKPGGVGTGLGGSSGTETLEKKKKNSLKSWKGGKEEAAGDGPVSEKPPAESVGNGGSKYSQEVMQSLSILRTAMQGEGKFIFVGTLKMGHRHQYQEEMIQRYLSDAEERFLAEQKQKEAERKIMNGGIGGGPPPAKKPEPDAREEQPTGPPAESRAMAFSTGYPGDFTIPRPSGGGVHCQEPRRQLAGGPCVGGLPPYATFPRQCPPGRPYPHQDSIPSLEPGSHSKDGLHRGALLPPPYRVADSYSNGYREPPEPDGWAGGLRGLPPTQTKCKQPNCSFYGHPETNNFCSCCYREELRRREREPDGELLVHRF
# How it was run: as §1
# PRPF8 = PRPF8 (UniProt Q6P2Q9)
# How it was run: as §1
# PSMD7 = molecular target: T3, PSMD7 (UniProt P51665)
# T3 sequence (whole entry): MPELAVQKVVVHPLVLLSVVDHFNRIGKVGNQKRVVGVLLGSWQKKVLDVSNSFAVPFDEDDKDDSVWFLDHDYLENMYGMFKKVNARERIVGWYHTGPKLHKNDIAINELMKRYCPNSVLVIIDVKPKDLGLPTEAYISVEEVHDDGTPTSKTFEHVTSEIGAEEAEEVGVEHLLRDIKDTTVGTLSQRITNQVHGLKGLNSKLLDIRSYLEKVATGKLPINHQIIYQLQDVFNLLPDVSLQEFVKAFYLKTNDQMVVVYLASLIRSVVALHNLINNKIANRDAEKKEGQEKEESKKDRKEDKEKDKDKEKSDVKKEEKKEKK
# How it was run: as §1
# UCHL1 = UCHL1 (UniProt P09936)
# UCHL1, sequence (P09936 whole entry, looked up): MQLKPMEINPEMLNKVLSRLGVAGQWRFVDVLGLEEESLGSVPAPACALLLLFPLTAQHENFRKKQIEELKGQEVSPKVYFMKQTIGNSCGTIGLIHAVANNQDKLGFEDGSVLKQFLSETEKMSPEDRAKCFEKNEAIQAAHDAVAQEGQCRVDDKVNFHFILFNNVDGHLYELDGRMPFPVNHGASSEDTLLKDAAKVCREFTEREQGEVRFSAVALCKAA
# How it was run: as §1
# UCHL3 = molecular target: T4, UCHL3 (UniProt P15374)
# T4 sequence (whole entry): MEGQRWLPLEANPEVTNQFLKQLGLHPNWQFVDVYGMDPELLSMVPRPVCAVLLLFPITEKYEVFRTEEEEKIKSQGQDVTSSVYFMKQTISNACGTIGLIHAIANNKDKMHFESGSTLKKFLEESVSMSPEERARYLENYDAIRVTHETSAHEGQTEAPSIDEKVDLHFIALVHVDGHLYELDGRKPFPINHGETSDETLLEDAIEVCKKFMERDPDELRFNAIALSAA
# How it was run: as §1
# UCHL5 = molecular target: T5, UCHL5 (UniProt Q9Y5K5)
# T5 sequence (whole entry): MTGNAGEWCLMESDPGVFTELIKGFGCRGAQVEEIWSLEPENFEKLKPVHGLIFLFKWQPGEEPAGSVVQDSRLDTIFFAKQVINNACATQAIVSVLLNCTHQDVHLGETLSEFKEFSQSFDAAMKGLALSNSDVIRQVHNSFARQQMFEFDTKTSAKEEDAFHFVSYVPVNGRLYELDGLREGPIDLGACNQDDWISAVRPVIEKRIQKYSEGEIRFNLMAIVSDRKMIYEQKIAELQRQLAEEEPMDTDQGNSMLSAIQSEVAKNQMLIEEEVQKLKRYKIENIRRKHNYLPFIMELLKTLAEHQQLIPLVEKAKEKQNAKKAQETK
# How it was run: as §1
# USP10 = USP10 (UniProt Q14694)
# USP10, sequence (Q14694 whole entry): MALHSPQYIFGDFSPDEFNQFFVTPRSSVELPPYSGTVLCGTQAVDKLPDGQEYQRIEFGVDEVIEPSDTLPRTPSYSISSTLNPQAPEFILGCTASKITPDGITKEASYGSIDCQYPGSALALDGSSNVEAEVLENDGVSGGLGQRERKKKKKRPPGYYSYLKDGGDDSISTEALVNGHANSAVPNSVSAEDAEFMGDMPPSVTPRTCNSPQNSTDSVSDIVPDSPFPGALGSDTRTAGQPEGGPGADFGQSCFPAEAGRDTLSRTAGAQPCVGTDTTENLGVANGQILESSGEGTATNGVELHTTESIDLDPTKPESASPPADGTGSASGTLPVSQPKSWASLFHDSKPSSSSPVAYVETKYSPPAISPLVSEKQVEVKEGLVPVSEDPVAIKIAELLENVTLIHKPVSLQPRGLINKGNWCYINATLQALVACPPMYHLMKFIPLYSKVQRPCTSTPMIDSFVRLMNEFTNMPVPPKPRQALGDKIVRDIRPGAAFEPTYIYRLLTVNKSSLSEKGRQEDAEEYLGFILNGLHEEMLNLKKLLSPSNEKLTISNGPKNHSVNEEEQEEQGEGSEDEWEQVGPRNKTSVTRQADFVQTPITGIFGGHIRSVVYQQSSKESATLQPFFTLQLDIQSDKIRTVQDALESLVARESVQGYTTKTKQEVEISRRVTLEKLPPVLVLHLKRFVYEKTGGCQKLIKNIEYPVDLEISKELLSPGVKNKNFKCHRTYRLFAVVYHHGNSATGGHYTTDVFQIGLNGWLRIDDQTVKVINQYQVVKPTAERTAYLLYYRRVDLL
# How it was run: as §1
# USP15 = molecular target: T6, USP15 (UniProt Q9Y4E8)
# T6 sequence (whole entry): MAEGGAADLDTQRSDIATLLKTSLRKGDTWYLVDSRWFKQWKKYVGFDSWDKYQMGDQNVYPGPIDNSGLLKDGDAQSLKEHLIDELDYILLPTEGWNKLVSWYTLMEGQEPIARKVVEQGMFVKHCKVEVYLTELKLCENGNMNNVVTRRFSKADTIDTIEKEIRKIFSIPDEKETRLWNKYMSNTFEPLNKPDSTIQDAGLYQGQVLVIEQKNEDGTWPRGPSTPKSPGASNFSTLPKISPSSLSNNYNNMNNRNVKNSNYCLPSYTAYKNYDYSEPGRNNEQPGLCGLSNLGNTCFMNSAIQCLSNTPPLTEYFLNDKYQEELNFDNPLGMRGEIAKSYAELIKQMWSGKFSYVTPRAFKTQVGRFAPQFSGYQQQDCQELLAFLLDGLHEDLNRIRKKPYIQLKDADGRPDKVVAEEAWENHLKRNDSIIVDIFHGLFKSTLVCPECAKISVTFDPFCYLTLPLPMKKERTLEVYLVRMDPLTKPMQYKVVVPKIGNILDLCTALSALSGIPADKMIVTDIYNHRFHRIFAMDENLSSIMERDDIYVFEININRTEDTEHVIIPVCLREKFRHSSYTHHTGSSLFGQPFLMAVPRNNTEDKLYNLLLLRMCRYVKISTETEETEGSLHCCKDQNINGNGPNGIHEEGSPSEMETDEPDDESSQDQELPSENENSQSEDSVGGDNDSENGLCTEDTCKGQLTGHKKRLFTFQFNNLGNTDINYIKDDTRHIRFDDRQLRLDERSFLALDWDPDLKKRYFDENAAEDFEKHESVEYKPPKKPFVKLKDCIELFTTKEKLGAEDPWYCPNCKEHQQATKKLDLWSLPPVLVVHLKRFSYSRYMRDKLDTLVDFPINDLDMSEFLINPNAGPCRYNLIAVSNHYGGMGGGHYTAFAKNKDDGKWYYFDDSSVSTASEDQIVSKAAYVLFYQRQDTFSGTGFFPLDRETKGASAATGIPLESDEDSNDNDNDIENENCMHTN
# How it was run: as §1
smiles,measurement,setting,value
O=C(CCl)N1CCCN(C(=O)c2ccc(Cl)cc2)CC1,log2 ratio of Biotin-Ahx-Ub-VS probe labelling,OTUD6B,-0.316
same,log2 ratio of Biotin-Ahx-Ub-VS probe labelling,OTUD7B,-0.767
same,log2 ratio of Biotin-Ahx-Ub-VS probe labelling,PRPF8,0.0935
same,log2 ratio of Biotin-Ahx-Ub-VS probe labelling,PSMD7,-0.253
same,log2 ratio of Biotin-Ahx-Ub-VS probe labelling,UCHL1,-1.68 (active)
same,log2 ratio of Biotin-Ahx-Ub-VS probe labelling,UCHL3,0.267
same,log2 ratio of Biotin-Ahx-Ub-VS probe labelling,UCHL5,-0.389
same,log2 ratio of Biotin-Ahx-Ub-VS probe labelling,USP10,0.0223
same,log2 ratio of Biotin-Ahx-Ub-VS probe labelling,USP15,-0.429
